# Assay results as given in paper PMC7862700, “An all-to-all approach to the identification of sequence-specific readers for epigenetic DNA modifications on cytosine”.
# Assays:
# Assay in all cases: DAPPL (digital affinity profiling via proximity ligation, sequencing); 10 mM Tris-HCl pH 7.5, 50 mM NaCl, 1 mM DTT, 4% glycerol, room temperature, 30 min; GST-TFs on glutathione beads, 16-mer random dsDNA library, 0.1% formaldehyde crosslink after washing; high values mean tight binding
# [1] = target: T1, FLI1 (Homo sapiens, UniProt Q01543 1-452); settings: protein: recombinant; tags: N-terminal GST; dsDNA, one strand shown
# T1 sequence: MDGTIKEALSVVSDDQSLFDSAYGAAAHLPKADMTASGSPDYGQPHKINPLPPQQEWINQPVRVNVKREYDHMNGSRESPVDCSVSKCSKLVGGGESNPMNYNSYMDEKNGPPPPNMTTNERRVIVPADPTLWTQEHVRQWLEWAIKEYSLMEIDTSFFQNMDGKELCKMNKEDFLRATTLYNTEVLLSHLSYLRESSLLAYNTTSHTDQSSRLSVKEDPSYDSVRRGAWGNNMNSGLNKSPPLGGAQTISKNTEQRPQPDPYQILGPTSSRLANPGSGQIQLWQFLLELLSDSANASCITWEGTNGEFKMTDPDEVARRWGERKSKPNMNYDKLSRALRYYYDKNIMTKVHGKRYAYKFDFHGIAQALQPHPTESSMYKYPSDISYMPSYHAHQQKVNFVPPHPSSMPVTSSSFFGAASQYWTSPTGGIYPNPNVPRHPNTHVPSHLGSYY
# How it was run: (§1)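 Yeast served to express human transcription factors as GST fusions, which were then captured on glutathione beads and labelled with DNA barcodes. Pooled with a tag-only sample, they were incubated with 200 nmole of a 16-mer random double-stranded DNA library for 30 min at room temperature in Tris/NaCl/DTT/glycerol buffer, washed, crosslinked with 0.1% formaldehyde, ligated by proximity, amplified by PCR and sequenced. Dividing each hexamer's read frequency for a factor by its frequency for the tag-only sample gives the binding signal.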
# [2] = target: T2, ELK1 (Homo sapiens, UniProt P19419 1-428); settings: protein: recombinant; tags: N-terminal GST; dsDNA, one strand shown
# T2 sequence: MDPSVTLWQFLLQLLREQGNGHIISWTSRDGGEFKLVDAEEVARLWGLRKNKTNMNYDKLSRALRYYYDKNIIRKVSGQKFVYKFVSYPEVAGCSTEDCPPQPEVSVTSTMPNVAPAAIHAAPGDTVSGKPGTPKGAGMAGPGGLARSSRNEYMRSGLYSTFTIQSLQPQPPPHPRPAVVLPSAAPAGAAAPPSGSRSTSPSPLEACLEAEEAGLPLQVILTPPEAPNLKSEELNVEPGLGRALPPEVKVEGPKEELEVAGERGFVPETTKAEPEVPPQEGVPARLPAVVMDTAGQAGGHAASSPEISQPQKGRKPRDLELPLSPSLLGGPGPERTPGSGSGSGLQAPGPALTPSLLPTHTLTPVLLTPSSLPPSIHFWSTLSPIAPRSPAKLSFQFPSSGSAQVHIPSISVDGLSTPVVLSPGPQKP
# How it was run: as §1
# [3] = target: T3, GABPA (Homo sapiens, UniProt Q06546 1-454); settings: protein: recombinant; tags: N-terminal GST; dsDNA, one strand shown
# T3 sequence: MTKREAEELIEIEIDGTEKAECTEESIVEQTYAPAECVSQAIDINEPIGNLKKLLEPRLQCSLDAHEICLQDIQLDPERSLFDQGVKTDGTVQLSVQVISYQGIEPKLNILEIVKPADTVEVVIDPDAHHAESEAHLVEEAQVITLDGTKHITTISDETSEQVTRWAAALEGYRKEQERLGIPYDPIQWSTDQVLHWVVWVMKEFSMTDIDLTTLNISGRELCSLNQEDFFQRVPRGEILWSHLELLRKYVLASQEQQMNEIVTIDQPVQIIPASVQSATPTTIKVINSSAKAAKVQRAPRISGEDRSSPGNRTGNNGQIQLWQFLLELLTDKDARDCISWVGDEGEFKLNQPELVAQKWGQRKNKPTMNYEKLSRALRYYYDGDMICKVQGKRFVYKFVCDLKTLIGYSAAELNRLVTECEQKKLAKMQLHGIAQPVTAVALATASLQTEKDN
# How it was run: as §1
# [4] = target: T4, ERG (Homo sapiens, UniProt P11308 1-479); settings: protein: recombinant; tags: N-terminal GST; dsDNA, one strand shown
# T4 sequence: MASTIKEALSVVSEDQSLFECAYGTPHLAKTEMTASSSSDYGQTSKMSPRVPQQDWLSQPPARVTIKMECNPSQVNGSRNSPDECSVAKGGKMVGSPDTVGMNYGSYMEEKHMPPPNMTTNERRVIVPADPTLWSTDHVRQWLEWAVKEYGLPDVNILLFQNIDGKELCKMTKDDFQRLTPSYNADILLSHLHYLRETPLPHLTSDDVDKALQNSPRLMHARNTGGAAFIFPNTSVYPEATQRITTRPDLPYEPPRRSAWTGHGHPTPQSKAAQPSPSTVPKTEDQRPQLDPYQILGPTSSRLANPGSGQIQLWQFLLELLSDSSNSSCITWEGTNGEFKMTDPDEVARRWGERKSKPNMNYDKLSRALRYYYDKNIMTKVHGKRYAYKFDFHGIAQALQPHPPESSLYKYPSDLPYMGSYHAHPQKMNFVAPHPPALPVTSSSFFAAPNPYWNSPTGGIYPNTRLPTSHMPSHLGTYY
# How it was run: as §1
# [5] = target: ELF1 (Homo sapiens, UniProt P32519 1-619); settings: protein: recombinant; tags: N-terminal GST; dsDNA, one strand shown
# How it was run: as §1
# [6] = target: T5, EHF (Homo sapiens, UniProt Q9NZC4 1-300); settings: protein: recombinant; tags: N-terminal GST; dsDNA, one strand shown
# T5 sequence: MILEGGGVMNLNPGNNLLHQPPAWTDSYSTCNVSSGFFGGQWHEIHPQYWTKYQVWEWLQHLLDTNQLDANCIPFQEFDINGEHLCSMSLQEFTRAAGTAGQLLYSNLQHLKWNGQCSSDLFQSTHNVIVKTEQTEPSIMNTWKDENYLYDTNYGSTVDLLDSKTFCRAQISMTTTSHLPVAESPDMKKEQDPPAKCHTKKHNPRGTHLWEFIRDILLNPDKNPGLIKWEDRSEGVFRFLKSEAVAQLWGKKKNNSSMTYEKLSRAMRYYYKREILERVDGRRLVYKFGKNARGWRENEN
# How it was run: as §1
# [7] = target: SPI1 (Homo sapiens, UniProt P17947 1-270); settings: protein: recombinant; tags: N-terminal GST; dsDNA, one strand shown
# How it was run: as §1
# [8] = target: SPIB (Homo sapiens, UniProt Q01892 1-262); settings: protein: recombinant; tags: N-terminal GST; dsDNA, one strand shown
# How it was run: as §1
# [9] = target: T6, ELK3 (Homo sapiens, UniProt P41970 1-407); settings: protein: recombinant; tags: N-terminal GST; dsDNA, one strand shown
# T6 sequence: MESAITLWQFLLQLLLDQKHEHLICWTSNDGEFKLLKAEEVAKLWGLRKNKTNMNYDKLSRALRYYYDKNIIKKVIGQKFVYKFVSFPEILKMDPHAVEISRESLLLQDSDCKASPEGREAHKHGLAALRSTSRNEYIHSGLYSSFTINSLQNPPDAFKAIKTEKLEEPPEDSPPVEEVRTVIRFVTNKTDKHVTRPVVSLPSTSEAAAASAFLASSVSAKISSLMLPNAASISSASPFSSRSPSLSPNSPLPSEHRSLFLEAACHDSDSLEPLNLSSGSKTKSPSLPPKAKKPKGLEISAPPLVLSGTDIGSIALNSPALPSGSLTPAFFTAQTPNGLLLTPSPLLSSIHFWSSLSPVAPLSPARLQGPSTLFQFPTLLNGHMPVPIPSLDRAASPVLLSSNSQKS
# How it was run: as §1
# [10] = target: T7, FEV (Homo sapiens, UniProt Q99581 1-238); settings: protein: recombinant; tags: N-terminal GST; dsDNA, one strand shown
# T7 sequence: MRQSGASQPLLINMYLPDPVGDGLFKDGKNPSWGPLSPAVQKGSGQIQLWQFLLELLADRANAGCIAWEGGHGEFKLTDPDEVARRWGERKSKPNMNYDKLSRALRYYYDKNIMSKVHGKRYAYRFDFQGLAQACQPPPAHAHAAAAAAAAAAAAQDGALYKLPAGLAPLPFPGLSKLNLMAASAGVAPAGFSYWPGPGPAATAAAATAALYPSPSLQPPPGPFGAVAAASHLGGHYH
# How it was run: as §1
# [11] = target: ETV5 (Homo sapiens, UniProt P41161 1-510); settings: protein: recombinant; tags: N-terminal GST; dsDNA, one strand shown
# How it was run: as §1
# [12] = target: HSF1 (Homo sapiens, UniProt Q00613 1-529); settings: protein: recombinant; tags: N-terminal GST; chain copies: 3; dsDNA, one strand shown
# How it was run: as §1
# [13] = target: T8, SPIC (Homo sapiens, UniProt Q8N5J4 1-248); settings: protein: recombinant; tags: N-terminal GST; dsDNA, one strand shown
# T8 sequence: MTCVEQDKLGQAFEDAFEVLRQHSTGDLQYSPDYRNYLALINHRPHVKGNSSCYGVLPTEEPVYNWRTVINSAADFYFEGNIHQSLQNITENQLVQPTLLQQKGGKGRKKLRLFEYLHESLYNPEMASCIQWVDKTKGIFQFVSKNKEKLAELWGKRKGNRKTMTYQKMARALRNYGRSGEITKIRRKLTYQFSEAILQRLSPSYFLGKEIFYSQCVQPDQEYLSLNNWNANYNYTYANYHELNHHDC
# How it was run: as §1
# [14] = target: ELF4 (Homo sapiens, UniProt Q99607 1-663); settings: protein: recombinant; tags: N-terminal GST; dsDNA, one strand shown
# How it was run: as §1
# [15] = target: T9, ELK4 (Homo sapiens, UniProt P28324-2 1-405); settings: protein: recombinant; tags: N-terminal GST; dsDNA, one strand shown
# T9 sequence: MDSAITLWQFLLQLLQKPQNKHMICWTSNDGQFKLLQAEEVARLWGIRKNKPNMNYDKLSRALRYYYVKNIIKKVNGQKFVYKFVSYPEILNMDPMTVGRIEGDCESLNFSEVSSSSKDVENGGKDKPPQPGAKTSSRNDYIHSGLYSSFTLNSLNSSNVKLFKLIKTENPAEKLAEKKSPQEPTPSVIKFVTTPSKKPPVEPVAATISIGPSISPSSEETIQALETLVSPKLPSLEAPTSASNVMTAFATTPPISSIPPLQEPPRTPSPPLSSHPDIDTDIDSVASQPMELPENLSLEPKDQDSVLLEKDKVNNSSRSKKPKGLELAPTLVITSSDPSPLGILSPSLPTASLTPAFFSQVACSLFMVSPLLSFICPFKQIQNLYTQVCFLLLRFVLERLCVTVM
# How it was run: as §1
# [16] = target: T10, ETV2 (Homo sapiens, UniProt O00321 1-342); settings: protein: recombinant; tags: N-terminal GST; dsDNA, one strand shown
# T10 sequence: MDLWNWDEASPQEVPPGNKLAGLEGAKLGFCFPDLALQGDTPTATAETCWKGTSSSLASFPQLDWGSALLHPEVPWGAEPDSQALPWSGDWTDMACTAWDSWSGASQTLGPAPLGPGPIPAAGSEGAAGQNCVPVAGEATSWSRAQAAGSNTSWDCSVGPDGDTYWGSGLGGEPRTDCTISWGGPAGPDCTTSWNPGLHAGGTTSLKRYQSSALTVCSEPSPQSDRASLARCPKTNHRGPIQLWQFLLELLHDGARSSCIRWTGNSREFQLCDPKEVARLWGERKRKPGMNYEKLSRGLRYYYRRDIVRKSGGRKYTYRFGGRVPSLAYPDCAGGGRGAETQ
# How it was run: as §1
# [17] = target: T11, ELF3 (Homo sapiens, UniProt P78545 1-371); settings: protein: recombinant; tags: N-terminal GST; dsDNA, one strand shown
# T11 sequence: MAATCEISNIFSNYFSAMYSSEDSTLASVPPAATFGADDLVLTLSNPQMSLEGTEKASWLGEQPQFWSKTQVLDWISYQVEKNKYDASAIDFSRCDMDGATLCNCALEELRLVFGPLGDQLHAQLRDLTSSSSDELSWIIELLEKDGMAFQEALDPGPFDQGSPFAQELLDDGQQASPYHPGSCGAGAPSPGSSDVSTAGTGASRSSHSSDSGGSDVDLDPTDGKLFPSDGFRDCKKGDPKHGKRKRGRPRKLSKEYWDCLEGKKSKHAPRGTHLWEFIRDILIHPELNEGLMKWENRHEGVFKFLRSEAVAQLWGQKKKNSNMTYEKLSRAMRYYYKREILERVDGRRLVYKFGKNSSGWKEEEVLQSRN
# How it was run: as §1
# [18] = target: CRX (Homo sapiens, UniProt O43186 1-299); settings: protein: recombinant; tags: N-terminal GST; dsDNA, one strand shown
# How it was run: as §1
# [19] = target: ETV1 (Homo sapiens, UniProt P50549 1-477); settings: protein: recombinant; tags: N-terminal GST; dsDNA, one strand shown
# How it was run: as §1
# ETV1, sequence (P50549 whole entry): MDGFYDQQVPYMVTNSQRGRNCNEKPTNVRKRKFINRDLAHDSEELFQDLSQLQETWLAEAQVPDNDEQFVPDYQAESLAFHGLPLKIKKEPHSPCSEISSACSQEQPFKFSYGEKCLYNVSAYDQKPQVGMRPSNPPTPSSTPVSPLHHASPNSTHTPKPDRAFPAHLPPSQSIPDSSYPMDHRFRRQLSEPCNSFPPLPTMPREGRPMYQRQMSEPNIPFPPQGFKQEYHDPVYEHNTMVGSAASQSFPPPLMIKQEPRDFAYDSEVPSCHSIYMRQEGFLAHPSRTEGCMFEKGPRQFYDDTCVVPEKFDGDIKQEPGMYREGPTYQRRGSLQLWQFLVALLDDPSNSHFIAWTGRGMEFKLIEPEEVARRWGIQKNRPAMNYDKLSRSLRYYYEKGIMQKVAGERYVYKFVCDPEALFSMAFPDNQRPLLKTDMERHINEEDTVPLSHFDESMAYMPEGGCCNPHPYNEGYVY
# SPIB, sequence (Q01892 whole entry): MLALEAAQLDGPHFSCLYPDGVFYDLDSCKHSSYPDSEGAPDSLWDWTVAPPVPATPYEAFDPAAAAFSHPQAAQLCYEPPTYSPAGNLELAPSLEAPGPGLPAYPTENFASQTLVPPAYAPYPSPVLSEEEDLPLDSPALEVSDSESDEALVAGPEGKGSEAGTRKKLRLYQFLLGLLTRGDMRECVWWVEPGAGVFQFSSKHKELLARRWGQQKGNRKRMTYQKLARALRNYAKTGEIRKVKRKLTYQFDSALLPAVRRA
# HSF1, sequence (Q00613 whole entry): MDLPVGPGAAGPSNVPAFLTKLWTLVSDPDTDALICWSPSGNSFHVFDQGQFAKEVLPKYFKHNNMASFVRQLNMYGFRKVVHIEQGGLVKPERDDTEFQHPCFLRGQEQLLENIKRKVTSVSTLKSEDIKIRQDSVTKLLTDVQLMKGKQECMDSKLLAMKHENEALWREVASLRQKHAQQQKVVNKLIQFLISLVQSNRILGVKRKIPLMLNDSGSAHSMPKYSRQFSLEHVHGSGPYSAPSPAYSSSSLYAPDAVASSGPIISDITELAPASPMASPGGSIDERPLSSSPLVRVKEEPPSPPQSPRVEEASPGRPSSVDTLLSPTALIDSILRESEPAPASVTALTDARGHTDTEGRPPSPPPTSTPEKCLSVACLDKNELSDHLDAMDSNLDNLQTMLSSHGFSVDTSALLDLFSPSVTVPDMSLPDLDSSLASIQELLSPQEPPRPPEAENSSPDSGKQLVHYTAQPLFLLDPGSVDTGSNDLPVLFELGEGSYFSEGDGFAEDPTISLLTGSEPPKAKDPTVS
# CRX, sequence (O43186 whole entry): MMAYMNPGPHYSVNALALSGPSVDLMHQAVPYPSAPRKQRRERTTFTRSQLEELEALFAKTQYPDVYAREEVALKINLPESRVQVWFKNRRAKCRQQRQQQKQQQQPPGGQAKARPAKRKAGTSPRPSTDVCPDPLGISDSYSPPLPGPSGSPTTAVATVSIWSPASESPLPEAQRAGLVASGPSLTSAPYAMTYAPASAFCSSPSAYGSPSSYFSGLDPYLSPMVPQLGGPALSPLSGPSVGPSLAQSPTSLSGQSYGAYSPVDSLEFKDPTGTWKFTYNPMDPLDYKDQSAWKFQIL
# ELF4, sequence (Q99607 whole entry): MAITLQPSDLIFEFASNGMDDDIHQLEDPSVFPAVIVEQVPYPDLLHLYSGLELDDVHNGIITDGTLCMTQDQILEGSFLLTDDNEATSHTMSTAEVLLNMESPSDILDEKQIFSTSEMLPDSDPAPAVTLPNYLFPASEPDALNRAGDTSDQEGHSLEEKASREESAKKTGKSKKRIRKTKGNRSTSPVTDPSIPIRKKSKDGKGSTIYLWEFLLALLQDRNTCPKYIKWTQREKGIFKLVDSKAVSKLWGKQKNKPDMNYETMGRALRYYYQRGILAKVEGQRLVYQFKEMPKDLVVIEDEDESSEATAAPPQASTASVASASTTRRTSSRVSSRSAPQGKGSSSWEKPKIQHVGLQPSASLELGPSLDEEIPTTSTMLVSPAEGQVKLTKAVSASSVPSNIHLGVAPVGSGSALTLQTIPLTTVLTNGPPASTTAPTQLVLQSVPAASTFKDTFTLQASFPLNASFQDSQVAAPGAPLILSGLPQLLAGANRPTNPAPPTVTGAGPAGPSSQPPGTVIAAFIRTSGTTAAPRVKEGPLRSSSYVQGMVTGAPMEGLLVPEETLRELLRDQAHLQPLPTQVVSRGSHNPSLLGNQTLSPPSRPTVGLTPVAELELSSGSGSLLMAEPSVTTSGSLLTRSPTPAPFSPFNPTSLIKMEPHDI
# ETV5, sequence (P41161 whole entry): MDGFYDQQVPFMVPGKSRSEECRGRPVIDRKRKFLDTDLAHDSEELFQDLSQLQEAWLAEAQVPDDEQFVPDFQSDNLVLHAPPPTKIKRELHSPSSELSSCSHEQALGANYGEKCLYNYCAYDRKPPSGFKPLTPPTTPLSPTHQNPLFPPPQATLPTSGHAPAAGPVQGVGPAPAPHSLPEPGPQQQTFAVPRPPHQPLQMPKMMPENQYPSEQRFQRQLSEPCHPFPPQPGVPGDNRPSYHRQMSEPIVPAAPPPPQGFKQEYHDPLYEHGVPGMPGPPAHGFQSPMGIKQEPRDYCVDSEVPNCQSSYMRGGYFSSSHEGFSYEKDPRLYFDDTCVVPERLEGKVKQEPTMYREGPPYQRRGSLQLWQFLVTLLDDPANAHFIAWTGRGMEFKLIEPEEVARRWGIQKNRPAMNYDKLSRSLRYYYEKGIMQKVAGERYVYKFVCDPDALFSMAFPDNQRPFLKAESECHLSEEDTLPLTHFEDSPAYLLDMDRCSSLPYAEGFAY
# ELF1, sequence (P32519 whole entry): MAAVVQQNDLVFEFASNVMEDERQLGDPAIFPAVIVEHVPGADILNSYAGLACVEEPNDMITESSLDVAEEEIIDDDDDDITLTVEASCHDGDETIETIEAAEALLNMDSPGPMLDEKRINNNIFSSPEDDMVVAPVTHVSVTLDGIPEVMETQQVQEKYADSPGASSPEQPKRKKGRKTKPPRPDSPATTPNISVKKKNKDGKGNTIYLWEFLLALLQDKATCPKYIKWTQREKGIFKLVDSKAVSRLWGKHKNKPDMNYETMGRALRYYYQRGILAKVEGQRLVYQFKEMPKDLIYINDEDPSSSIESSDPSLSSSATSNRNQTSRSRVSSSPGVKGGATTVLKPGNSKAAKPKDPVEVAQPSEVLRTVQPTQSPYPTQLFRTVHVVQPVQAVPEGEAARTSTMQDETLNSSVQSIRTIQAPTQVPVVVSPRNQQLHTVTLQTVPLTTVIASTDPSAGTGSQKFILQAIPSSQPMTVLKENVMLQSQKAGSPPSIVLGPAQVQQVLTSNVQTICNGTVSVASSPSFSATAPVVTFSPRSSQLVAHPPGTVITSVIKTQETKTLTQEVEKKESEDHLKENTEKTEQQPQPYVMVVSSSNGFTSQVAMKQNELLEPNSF
sequence,measurement,setting,value
CGATGG,binding signal,[1],"1.36 fold enrichment (6-mer frequency, TF over GST control)"
same,binding signal,[2],"1.4 fold enrichment (6-mer frequency, TF over GST control)"
same,binding signal,[3],"1.36 fold enrichment (6-mer frequency, TF over GST control)"
same,binding signal,[4],"1.34 fold enrichment (6-mer frequency, TF over GST control)"
same,binding signal,[5],"1.32 fold enrichment (6-mer frequency, TF over GST control)"
same,binding signal,[6],"1.24 fold enrichment (6-mer frequency, TF over GST control)"
same,binding signal,[7],"1.41 fold enrichment (6-mer frequency, TF over GST control)"
same,binding signal,[8],"1.58 fold enrichment (6-mer frequency, TF over GST control)"
same,binding signal,[9],"1.4 fold enrichment (6-mer frequency, TF over GST control)"
same,binding signal,[10],"1.23 fold enrichment (6-mer frequency, TF over GST control)"
same,binding signal,[11],"1.28 fold enrichment (6-mer frequency, TF over GST control)"
same,binding signal,[12],"1.36 fold enrichment (6-mer frequency, TF over GST control)"
same,binding signal,[13],"1.31 fold enrichment (6-mer frequency, TF over GST control)"
same,binding signal,[14],"1.36 fold enrichment (6-mer frequency, TF over GST control)"
same,binding signal,[15],"1.46 fold enrichment (6-mer frequency, TF over GST control)"
same,binding signal,[16],"1.34 fold enrichment (6-mer frequency, TF over GST control)"
same,binding signal,[17],"1.15 fold enrichment (6-mer frequency, TF over GST control)"
same,binding signal,[18],"1.14 fold enrichment (6-mer frequency, TF over GST control)"
same,binding signal,[19],"1.41 fold enrichment (6-mer frequency, TF over GST control)"
